Screens as filed in PubChem BioAssay.
RN4220 kill: kills Staphylococcus aureus RN4220; S. aureus RN4220 growth, OD600, 16 h; inhibition, % (no concentration beside the values); 330,000 tested, 0.33% active; AID 1259311; in the data active = inhibition above about 85%
ugtP null kill: kills S. aureus RN4220 lacking UgtP. AID 1259309. S. aureus RN4220 ugtP deletion, OD600 growth, 16 h. growth inhibition, % (no concentration beside the values). 330,000 tested, 0.54% active; in the data active = growth inhibition above about 68%
BJeLR lethal: kills HRASV12-expressing BJeLR cells | BJeLR (HRASV12) viability, CellTiter-Glo ATP luminescence, 48 h | 300,000 tested, 0.17% active | inhibition, % (no concentration beside the values); in the data active = inhibition above about 50%
A number is an active result; . = inactive; / = no result given; + = active, no number. Only some compounds are listed: those with a hit (about 0.65% of all), similar ones and a draw of the others.

SMILES	RN4220 kill	ugtP null kill	BJeLR lethal
COc1ccc(-n2c(=O)c(CCC(=O)N(C)Cc3cccs3)nc3ccccc32)cc1	.	.	.
O=C(Nc1cc(C(F)(F)F)ccc1N1CCOCC1)c1n[nH]c(=O)c2ccccc12	100	98	.
Cc1ccc(C)c(N2CCN(S(=O)(=O)c3ccc4c(c3)CCC(=O)N4)CC2)c1	/	/	.
CNC[C@H](CC1CCCCC1)NC[C@H](CO)NCCc1cccc(C(F)(F)F)c1	/	/	.
C[n+]1c2n(c3ccccc31)N=C(c1ccccc1)CS2	.	.	.
COc1ncccc1C(=O)NCC(CC(=O)O)c1ccccc1 (stereo not given)	.	.	.
CCN(CC)c1ccc(C=NNc2nc3ccccc3[nH]2)c(O)c1	.	.	/
O=C(c1ccccn1)c1conc1C(=O)c1ccc(Br)cc1	.	.	.
Cc1ccc(N2C(=O)c3ccccc3C2Nc2ccccc2F)nc1 (stereo not given)	.	.	.
O=C(CCl)N(c1ccccc1)c1c[nH]c2ccccc12	.	90	.
COc1ccccc1-n1cnnc1SCc1csc(-c2ccccc2)n1	.	.	/
CCC(=NCCc1ccc(OC)c(OC)c1)c1ccccc1O	.	.	.
COc1ccc(S(=O)(=O)N2CCOCC2)cc1NC(=O)CCNC(=O)c1ccc(Cl)cc1	.	.	/
O=S(=O)(c1ccccc1)c1cnn(-c2ccccc2)c1-c1ccc(Cl)cc1	.	.	.
C[n+]1c2n(c3ccccc31)N=C(c1ccc(-c3ccccc3)cc1)CS2	100	101	.
COc1ccc(CNC(=O)C2CC(c3ccc(OC)cc3)=NO2)cc1 (stereo not given)	.	.	.
CC1CCCC(C)N1C(=O)COC(=O)c1ccccc1O (stereo not given)	.	.	/
O=C(Nc1ncc2c(n1)-c1ccccc1CC2)c1ccccc1	.	.	.
O=C(COc1ccc2ccccc2c1)Nc1ccncc1	.	.	.
CC(C)c1cc(NC(=O)CSc2nnc(-c3ccccc3F)n2C)on1	.	.	.
COc1ccc(-c2cc3nc4n(c(=O)c3s2)CCC4)cc1	.	.	.
O=C(/C=C/c1cccs1)Nc1cccc(NC(=O)/C=C/c2cccs2)n1	.	.	.
CCCCCCN1CC(=O)N2Cc3[nH]c4ccccc4c3C[C@H]2C1=O	.	.	.
O=C1Nc2ccccc2Nc2ccc([N+](=O)[O-])cc21	.	.	.
CC(=O)c1ccc(C(=O)N2CCCC(Nc3ccccc3)C2)s1 (stereo not given)	.	.	.
SMILES	RN4220 kill	ugtP null kill	BJeLR lethal
Nc1ccc(Cl)cc1C(=O)c1ccccc1	.	.	.
COc1ccc(-c2nnc(NC(=O)CS(=O)(=O)c3ccc(F)cc3)o2)cc1	.	.	.
COc1cc(CN2CCCCCC2)cc(OC)c1OC	.	.	.
O=C(/C=C(\O)c1ccccc1)C(=O)NNC(=O)c1ccccc1	/	/	.
Cc1ccc(NC2=CC(=NS(=O)(=O)c3cccs3)c3ccccc3C2=O)cc1C	.	.	/
C=CCn1c(SCc2csc(-c3ccc(C)cc3)n2)nnc1-c1ccccc1OC	.	90	.
O=C(CNC(=O)C1CCCCC1)NC1=NCCS1	.	.	.
CC(=O)c1ccccc1OC(=O)c1ccc(-c2ccccc2)cc1	.	100	.
CCOC(=O)c1c(C)nc2ncccn12	.	.	.
CN1CC=C(/C=C/c2ccc(-c3ccccc3)cc2)CC1	.	93	.
Clc1ccc(COC(Cn2ccnc2)c2ccc(Cl)cc2Cl)cc1 (stereo not given)	/	/	.
Cc1ccc(NC(=S)NN=C2CCCCc3ccccc32)cc1	.	+	/
COc1ccc(/C=C/C(=O)c2cc(F)ccc2OC(=O)c2ccccc2C)cc1OC	.	.	77
CN1/C(=C\C=N\NC(=O)c2ccc(O)cc2)C(C)(C)c2ccccc21	/	/	.
CN(C)c1ccc(-c2c(-c3ccc4c(c3)OCO4)noc2-c2ccsc2)cn1	.	.	.
CCOC(=O)N1CCN(C(=O)c2cccc(NC(=O)c3ccco3)c2)CC1	.	.	.
CC(=NNc1cc(-c2ccccc2)nc(-c2ccccc2)n1)c1ccc(O)c(C)c1	98.5	99.5	/
O=C(C[n+]1cc(-c2ccc(Cl)c(Cl)c2)n2c1CCC2)N1c2ccccc2Sc2ccccc21	100	101	.
Cc1ccc(S(=O)(=O)N(C)c2ccccc2)cc1	.	.	.
CCC(C)N(C(=O)COC(=O)CN=C1NS(=O)(=O)c2ccccc21)C1CCS(=O)(=O)C1 (stereo not given)	.	.	/
CC[C@@H](C)[C@@H]1CN([C@@H](CN2CCC[C@H]2CN2C(N)=NC[C@H]2C(C)C)C(C)C)C(=N)N1CCc1ccc(Cl)c(Cl)c1	101	101	/
COc1cc(Cc2cnc(N)nc2N)cc(OC)c1OC	98	100	.
O=c1cccc2n1Cc1cc3ccccc3nc1-2	.	.	.
Cc1ccc(-c2csc(NCCn3c(-c4ccncc4)nc4cc(C(F)(F)F)ccc43)n2)cc1	94	.	/
CC(C)N1CCN(Cc2cc3c(cc2Cl)OCO3)CC1CCO (stereo not given)	.	.	.
SMILES	RN4220 kill	ugtP null kill	BJeLR lethal
O=C(N/N=C/c1ccc([N+](=O)[O-])o1)c1cc(-c2ccc(-c3ccccc3)cc2)nc2ccccc12	/	/	.
NC(=O)c1ccsc1NC(=O)c1ccc([N+](=O)[O-])o1	100	100	/
Cc1cccc(C)c1OC(=O)C(c1ccccc1)c1ccccc1	.	96.3	.
Cc1noc(C)c1COc1ccccc1C(=O)N1CCN(S(=O)(=O)c2ccccc2Br)CC1	.	.	/
Cc1ccc(C(=O)Nc2cccc(C(=O)N3CCN(C)CC3)c2)cc1	.	.	.
C=CCn1c(SCc2c(C)noc2C)nc2sc3c(c2c1=O)CCCCC3	.	88	.
COC(=O)c1c(-c2ccc(OC)cc2)sc2ccc(-c3ccc4c(c3)OCO4)cc12	.	.	/
COc1ccc(-c2csc(N(Cc3ccco3)C(=O)c3cccs3)n2)cc1	.	.	.
CCC(C)Sc1cc(-c2nc3ccccn3c2NC2CCCCC2)ccc1OC (stereo not given)	100.1	98.8	.
CSCCC(NC(=O)c1cccc(C)c1)C(=O)O (stereo not given)	.	.	.
Cc1ccc(-c2c[n+](CC(=O)OCc3ccccc3)c3n2CCC3)cc1	.	.	.
Cc1ccc(C)c(N2CCN(S(=O)(=O)c3ccc4c(c3)NC(=O)CC(=O)N4)CC2)c1	.	90.1	.
CC1(C)CC(NS(=O)(=O)OCC(Cl)(Cl)Cl)c2cc(C#N)ccc2O1 (stereo not given)	99	99	.
COc1cc(C2C(C(=O)c3cc4ccccc4o3)=C(O)C(=O)N2c2cc(C)on2)cc(OC)c1OC (stereo not given)	/	/	.
CCc1sc(N(C(=O)Cc2ccccc2)c2ccccc2F)nc1-c1ccc(C)cc1	.	85	.
